# An excerpt weighted towards active compounds, which were near 19% of everything screened.
# KB-V1 MDR tox: kills drug-selected multidrug resistant KB-V1 cells; KB-V1 MDR cells viability, CellTiter-Glo, 72 h; Potency, µM (highest dose often 46.1 µM), hits mostly cytotoxic; 400,000 compounds, 3.4% hits; AID 1347076; also: nearly all actives have a fitted effect of over 60% in size
#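 Following 72 h at 37 degrees C with compound, KB-V1 cell viability was read by CellTiter-Glo luminescence, medium being phenol-red-free DMEM plus 10% FBS; concentration-response parameters came from normalized, curve-fitted qHTS data.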
# DT40 TDP1 CPT: DT40-hTDP1 cell growth loss with CPT | chicken DT40 Tdp1-/-;hTDP1 cells + 20 nM CPT, ATP luminescence, 48 h | Potency, µM (top dose mostly 46.2 µM), inactives show at the top dose activity change, negative = growth inhibition, most hits filed as inhibitors | 420,000 compounds, 12% hits; also: nearly all actives have a fitted effect of over 55% in size
#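 Chicken DT40 Tdp1-/- cells stably complemented with human TDP1 were seeded at 400 cells/well in medium containing 20 nM camptothecin, exposed to pin-transferred compounds, and grown at 37 °C for at least 48 hr. Viability was read as ATP luminescence.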
# HT1080NT lethal: kills 2HG-producing HT-1080-NT fibrosarcoma cells. HT-1080-NT fibrosarcoma viability, CellTiter-Glo ATP luminescence, 48 h. Potency, µM (series often up to 46.1 µM), inactives show top-dose activity, negative = less viability, usual class: cytotoxic. 360,000 compounds, 1.6% hits. AID 686970;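 also: NT is the 2HG producing partner of a matched IDH1 knockdown line; 0% = DMSO-treated cells and -100% = media-only wells without cells; nearly all actives have a fitted effect of over 55% in size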
#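 750 cells/well, RPMI + 5% FBS; 2 h settle, compound pin-transfer, 48 h at 37 degrees C. CellTiter-Glo 10 min RT, luminescence. Normalized to DMSO and media-only wells.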
# HT1080 IDH1KD tx: kills HT-1080 cells with IDH1 knockdown | HT-1080 IDH1 knockdown viability, ATP luminescence, 48 h | Potency, µM (top dose mostly 46.1 µM), without a hit: at the top dose activity, negative = toxicity, usual class: cytotoxic | 360,000 compounds, 2% hits | AID 686971;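 also: 0% = DMSO wells and -100% = cell-free medium wells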
#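 % activity derives from luminescence (CellTiter-Glo), normalised to DMSO and no-cell wells. HT-1080-IDH1KD cells, 750/well, had 48 h compound exposure at 37 °C.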
# TDP1 cell noCPT: qHTS for Inhibitors of human tyrosyl-DNA phosphodiesterase 1 (TDP1): qHTS in cells in absence of CPT. DT40 Tdp1-/- hTDP1 cells, no CPT, ATP luminescence, 48 h. Potency, µM (titrated, usually from 46.2 µM), inactives show at the highest dose activity change, negative = growth inhibition, actives largely listed as inhibitors. 420,000 compounds, 15% hits. AID 686978, 2013; also: nearly all actives have a fitted effect of over 55% in size
#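 Stably hTDP1-transfected Tdp1-null chicken DT40 cells were treated with library compounds minus camptothecin and grown for at least 48 hr at 37 °C, after which cellular ATP was quantified by luminescence.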
# KB-3-1 cytotox: KB-3-1 parental cell cytotoxicity; AID 1347075; Potency, µM (top dose mostly 46.1 µM), usual class: cytotoxic; 400,000 compounds, 1.4% hits; KB-3-1 viability, CellTiter-Glo ATP luminescence, 72 h; also: nearly all actives have a fitted effect of over 60% in size
#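 KB-3-1 cells, DMEM (no phenol red) + 10% FBS; compound by pin transfer, 72 h, 37 °C. Readout: CellTiter-Glo luminescence after 10 min. Data normalized, curve-fitted.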
# * = called active by the depositor; i = inactive; ? = inconclusive; . = no result given; + = active, no number. Calls follow the shape of the dose curve; as a rule, active = well fitted curve in the direction sought with a large enough effect; inconclusive = small, poorly fitted or top-dose-only effect, or another doubt; inactive = no such curve, though single readings can be large; an effect the other way counts as inactive or inconclusive. Unless noted, % is scaled to controls: 0 for no effect and ±100 for the full control effect; potency is read from the fitted curve at half-maximal effect.
SMILES,KB-V1 MDR tox,DT40 TDP1 CPT,HT1080NT lethal,HT1080 IDH1KD tx,TDP1 cell noCPT,KB-3-1 cytotox
Cc1ccc(C2CC(=O)Nc3c2c(C)nn3-c2nc(C)cc(C)n2)c(C)c1 (configuration not stated),i,-14%,.,.,-25%,i
Cc1cccc(S(=O)(=O)NC(=O)C2(C)CCN2C(=O)c2ccccc2CCc2ccccc2)c1 (configuration not stated),i,?,?,-2%,+,i
Cc1cc(F)ccc1S(=O)(=O)N1CCCOC1CNC(=O)C(=O)NCc1ccccn1 (configuration not stated),i,1%,0%,0%,-4%,i
Cc1oc2c(CN3CCCC(C)C3)c(O)ccc2c(=O)c1-c1ccccc1 (configuration not stated),i,-4%,-2%,2%,20%,?
CC(=O)c1c(N2CCN(c3ccccc3)CC2)nc(=S)n(-c2ccccc2)c1C,i,23µM*,1%,-17%,21µM*,i
COc1ccc(NC(=O)c2cc(C3CCCCN3C(=O)CCc3ccccc3)on2)c(C)c1 (configuration not stated),i,?,3%,3%,?,i
O=C(Nc1ccc(F)c(Cl)c1)c1ccc2c(=O)n3c(nc2c1)CCCCC3,?,16µM*,-4%,-25%,21µM*,?
CCOc1ccc(CCNC(=O)Cn2ccc3cc(S(=O)(=O)N4CCCCC4)ccc32)cc1,i,?,.,.,?,i
O=C(NCc1ccccc1)c1cc(C2CCCN(C(=O)c3ccccc3)C2)on1 (configuration not stated),i,-24%,1%,1%,1%,i
CC(=O)c1cc2c(cc1NC(=O)Cc1ccsc1)OCO2,i,1%,9%,0%,?,i
Cn1c(CCN2CCN(c3ccccn3)CC2)nc2cc(NS(=O)(=O)c3ccccc3)ccc21,i,?,-1%,-28%,13µM*,i
Cc1ccc(S(=O)(=O)N/N=C/c2cccc3nccnc23)cc1,i,13µM*,2%,-4%,15µM*,i
CC(C)CNC(=O)c1cccc2c1-c1ccccc1C2=O,i,19%,1%,11%,6%,i
Cc1cc(C)c(S(=O)(=O)Nc2ccc3oc4c(c3c2)CCCC4)cc1C,i,16µM*,.,.,?,i
COc1cccc(NC(=O)/C=C/c2ccc(S(=O)(=O)N3CCOCC3)cc2)c1,i,18µM*,2%,-2%,?,i
O=C1CCC2=C1C1(CCCC1)N=C(Nc1nc3ccccc3o1)N2,i,.,.,.,.,i
O=C(CC1(O)C(=O)N(CCc2ccccc2)c2ccccc21)c1ccccn1 (configuration not stated),i,2.6µM*,15%,25%,5.2µM*,i
CCCc1cc(=O)[nH]c2nnc(SCC(=O)Nc3cccc(C)c3)n12,.,0%,.,.,25%,.
CCOC(=O)c1cccc(S(=O)(=O)N(CCO)Cc2cc3cc(OC)ccc3[nH]c2=O)c1,?,-16%,-12%,-13%,-7%,i
CC(NC(=O)c1cc(COc2ccccc2)on1)c1nccs1 (configuration not stated),i,?,1%,6%,-20%,i
Cc1ccc(C(=O)NCCSc2c(C)[nH]c3ccccc23)cc1[N+](=O)[O-],?,10µM*,?,-21%,21µM*,?
NS(=O)(=O)c1cccc(NS(=O)(=O)c2ccc3ccccc3c2)c1,i,-7%,-3%,5%,-11%,i
CC(C)(C)OC(=O)NCC(=O)NNC(=O)C(C(=O)OCc1ccccc1)c1ccccc1 (configuration not stated),i,.,.,.,.,i
CS(=O)(=O)c1ccc(S(=O)CC(=O)OCc2ccccc2)c([N+](=O)[O-])c1 (configuration not stated),i,0.23µM*,5.8µM*,4.1µM*,0.33µM*,i
O=C(Nc1cccc(S(=O)(=O)N2CCCCC2)c1)c1ccc(Cl)nc1,i,21µM*,-10%,-2%,15µM*,?
SMILES,KB-V1 MDR tox,DT40 TDP1 CPT,HT1080NT lethal,HT1080 IDH1KD tx,TDP1 cell noCPT,KB-3-1 cytotox
CCOC(=O)c1ccccc1NS(=O)(=O)c1ccc(C)cc1,?,?,-25%,?,?,26µM*
COc1ccccc1-c1cc(NCc2ccccc2)ncn1,.,6.5µM*,.,.,5.8µM*,.
O=C(c1ccc(Cl)c(S(=O)(=O)N2CCOCC2)c1)N1CCN(c2ccccn2)CC1,i,-3%,8%,8%,?,i
CCN(Cc1ccccc1)C(c1ccc(C(F)(F)F)cc1)c1nnnn1C(C)(C)C (configuration not stated),21µM*,?,-2%,-1%,21µM*,16µM*
CC(NC(=O)CSc1nc(C2CC2)n(-c2ccccc2)n1)c1ccco1 (configuration not stated),13µM*,?,0%,3%,?,i
O=C(O)CSCc1nc2ccccc2[nH]1,i,7%,0%,-1%,-3%,i
COc1cc2nc(N3CCCN(C)CC3)nc(NC3CCN(C)C3)c2cc1OC (configuration not stated),i,13µM*,.,.,18µM*,?
COc1ccc(NC(=O)Cn2c(=O)oc3cc(Cl)ccc32)c(OC)c1,i,?,1%,-3%,6.5µM*,i
COc1ccc(-c2cc(C)no2)cc1S(=O)(=O)N1CCOc2ccc(Cl)cc21,i,?,1%,1%,?,i
CC(C)c1ccc(C2(C)NC(=O)N(CC(=O)NC3CCCC(C)C3C)C2=O)cc1 (configuration not stated),i,?,-3%,-17%,21µM*,i
Cc1ccc(NC(=O)c2cc(S(=O)(=O)N3CCOCC3)ccc2F)c(C)c1,13µM*,-17%,13%,-17%,-16%,i
COCCn1c(C)cc(C2=NNC(=NC3CC3)SC2)c1C,?,?,?,?,?,i
Cc1cccc(C)c1NC(=O)CCC(=O)N1Cc2ccccc2Oc2ncccc21,i,-7%,.,.,-26%,i
CCCCNC(=O)C[C@@H]1C[C@@]2(C(=O)OC)CC(C)(C)CC=C2N(Cc2ccc3c(c2)OCO3)C1=O,?,16µM*,-19%,-15%,?,i
Cc1cc(=O)[nH]c(N/N=C/c2ccccn2)n1,?,3.7µM*,?,?,4.6µM*,?
